The campaign covered roughly 330,000 compounds. About 1,900 (0.58%) were called active. Inconclusive results (about 4%) are left out. These entries were drawn from the full list. Results with a measured potency or affinity are listed apart. A number with no mark means an inactive call. Rule as the data show it: inconclusive = inhibition above about 70% without an active follow-up result; inactive = below that.
test: M. tuberculosis growth inhibition, HTS (AID 449762);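 also: bacterial growth assessed after seven days of incubation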; conditions: M. tuberculosis H37Rv growth inhibition, 7H9 media; at 25 µM; active compounds read high

| Structure (SMILES) | inhibition [%] |
| --- | --- |
| CC(=O)Nc1ccccc1O | -6.49 |
| O=C(Nc1ccccc1O)c1ccccc1O | -2.76 |
| CCC(=O)c1ccc(OCC(O)CNC2CCCC2)cc1 (stereo not given) | -4.31 |
| Clc1ccc(Cn2ncc3c(N4CCCC4)ncnc32)cc1 | 6.77 |
| Cc1ccc(Cn2ncc3c(N4CCN(Cc5ccc(Cl)cc5)CC4)ncnc32)cc1 | 35 |
| COc1ccc(NC(=O)c2c3c(nc4ccccc24)CCC3)cc1 | 2.33 |
| CCC(O)(CC)C(=O)NN(C(=O)CCl)c1ccccc1 | 64.9 |
| CCCC(O)(CCC)C(=O)NN(C(=O)CCl)c1ccccc1 | 64.3 |
| CC(C)(C)NC(=O)C1Cc2ccccc2CN1S(=O)(=O)c1ccc(F)cc1 (stereo not given) | -4.99 |
| CC(C)Oc1cccc(C(=O)C2CCCN(Cc3cnc(N4CCOCC4)s3)C2)c1 (stereo not given) | 0.96 |
| CCOC(=O)N1CCN(S(=O)(=O)c2ccc(C(=O)N(CCN(CC)CC)c3nc4ccc(C)cc4s3)cc2)CC1 | -2.86 |
| CCN(CC)CCN(C(=O)c1ccc(S(=O)(=O)N2CCCCC2)cc1)c1nc2cc3c(cc2s1)OCO3 | 1.42 |
| CCN(CC)C(=O)N1CCC(NC(=O)c2ccc(C(C)(C)C)cc2)CC1 | 9.36 |
| Cc1cc(NC(=O)CSc2nc3ccccc3s2)no1 | 3.12 |
| Cc1ccc(C=C2C(=O)c3ccccc3C2=O)o1 | -3.84 |
| NS(=O)(=O)c1ccc(-c2ccc(/C=C3\C(=O)Nc4ccccc43)o2)cc1 | -2.7 |
| CC1CN(S(=O)(=O)c2cccc(C(=O)NCCCn3ccnc3)c2)CC(C)O1 (stereo not given) | -14.2 |
| CCOC(=O)NC(=O)c1cn(N(C)c2ncc(C(F)(F)F)cc2Cl)c(=O)[nH]c1=O | -2.39 |
| CC(OC(=O)c1cc[n+]([O-])cc1)C(=O)Nc1ccc(Cl)cn1 (stereo not given) | -4.2 |
| CC(OC(=O)c1ccco1)C(=O)Nc1ccc(Cl)cn1 (stereo not given) | 0.78 |
| COC(=O)c1sccc1-n1cccc1C(=O)C(=O)N1CCCC1 | 0.85 |
| CCOCc1cnc(C)nc1NCC(=O)c1c(C)[nH]c2ccc(OC)cc12 | -0.42 |
| COc1cc2c(C(=O)N3CCN(c4cccc(Cl)c4)CC3)cn(C)c(=O)c2cc1OC | -1.4 |
| CCn1cc(C(=O)N2CCN(c3cccc(Cl)c3)CC2)c2cc(OC)c(OC)cc2c1=O | -2.64 |

| Structure (SMILES) | inhibition [%] |
| --- | --- |
| O=C(O)CCC(=O)NNC(=O)CCC1CCCCC1 | 0.82 |
| CCOC(=O)c1c(NC(=O)OC)sc(C(=O)N(CC)CC)c1C | 10.1 |
| CCN(CC)C(=O)c1[nH]cnc1C(=O)NCc1ccc(CNC(=O)OC(C)(C)C)cc1 | -4.15 |
| Cc1oc2nc(SCC(=O)NC3CCCCC3)nc(N)c2c1C | 3.18 |
| COc1cccc(CC2(CO)CCCN(Cc3ccc(C)s3)C2)c1 (stereo not given) | 1.24 |
| COc1cccc(CC2(CO)CCCN(Cc3cc4ccccc4[nH]3)C2)c1 (stereo not given) | 10.5 |
| COc1ccccc1CCNC(=O)CCSc1nc(-c2ccco2)cc(C(F)(F)F)n1 | -1.55 |
| CCCN=Cc1sc2ccc(OCC)cc2c1O | -4.1 |
| Cc1cccc(NC(=O)/C(C#N)=C\c2cccnc2)c1 | -10.8 |
| NC(=O)C1CCN(Cc2nc3cc(C(F)(F)F)ccc3c(=O)[nH]2)CC1 | 2.7 |
| COc1cc2nc(CN3CC=C(c4ccccc4)CC3)[nH]c(=O)c2cc1OC | 3.16 |
| COc1ccc(CCNC(=O)CCNS(=O)(=O)c2cccc3nonc23)cc1OC | 2.46 |
| COC(=O)/C=C1/S/C(=N/NC(=O)c2ccccc2)NC1=O | -1.82 |
| O=C(CN1CCCCC1)N/N=C/c1ccccc1OCc1ccccc1 | -1.99 |
| Cn1c(=O)c2c(ncn2CC(=O)Nc2ccccc2Sc2ccccc2)n(C)c1=O | -2.88 |
| CN(C)C(=O)c1cc(C(=O)c2ccc(F)cc2C(F)(F)F)c[nH]1 | -3.23 |
| CCSc1nnnn1-c1ccccc1 | 3.88 |
| c1ccc(-n2nnnc2SCCCSc2nc3ccccc3s2)cc1 | -4.17 |
| N#Cc1ccccc1OCC(=O)N1CCc2ccccc2C1 | -4.88 |
| Cc1ccc(-c2nnc(NCc3nc4ccccc4[nH]3)c3ccccc23)cc1S(=O)(=O)N1CCOCC1 | 63.7 |
| Cc1nc(-c2ccccc2)sc1C(=O)CSc1ccc(Cl)cc1 | -5.11 |
| c1ccc2c(c1)OCc1cn[nH]c1-2 | -2.59 |
| Cc1ccc(/C=C/c2nnc(-c3ccccc3)o2)cc1 | -11.8 |
| CCOC(=O)CSc1[nH]c2cc(OC)ccc2c1[N+](=O)[O-] | 6.24 |

| Structure (SMILES) | inhibition [%] |
| --- | --- |
| COC(=O)CSc1[nH]c2ccccc2c1[N+](=O)[O-] | -2.39 |
| CN(C)CCOc1ccc2ccccc2c1 | 2.98 |
| CN(C)CCOc1ccc(C(C)(C)c2ccccc2)cc1 | -3.02 |
| COc1ccccc1NC(=O)Nc1ccc(F)c(F)c1 | 0.47 |
| CCc1nnc(NS(=O)(=O)c2ccc(N/C=C/C(=O)c3ccc(OC)cc3)cc2)s1 | 4.48 |
| CCc1nnc(NS(=O)(=O)c2ccc(N/C=C\C(=O)c3ccc4ccccc4c3)cc2)s1 | -6.64 |
| Cn1c(=O)c2c(SCC(=O)Nc3nccs3)nc(C3CC3)nc2n(C)c1=O | -1.82 |
| Cc1ccc(C2=NS(=O)(=O)N(C)C(C(=O)Nc3cc(C)n(CC(=O)N4CCCCC4)n3)=C2)cc1 | -4.07 |
| Cc1cccc(N=C2C(=O)Nc3c(Cl)cccc32)c1 | 6.57 |
| Cc1ccc(NC(=O)CSc2nc3ccccc3c3nc(CCn4cncc4C)nn23)c(C)c1 | 9.55 |
| Cc1ccccc1NC(=O)CSc1nc2ccccc2c2nc(CCn3cncc3C)nn12 | 6.6 |
| O=C(NCc1ccc2c(c1)OCO2)c1ccc(C2SCC(=O)N2Cc2ccco2)cc1 (stereo not given) | -7.71 |
| COc1ccc(C(=O)NCc2ccc3c(c2)OCO3)cc1 | -0.3 |
| COc1cc2c(cc1NC(=O)CN1CCN(S(=O)(=O)c3ccc(C)cc3)CC1)oc1ccccc12 | -6.72 |
| Cc1nc2nc3c(c(=O)n2[nH]1)CCCC3 | -1.58 |
| Cc1nc2nc3c(c(=O)n2[nH]1)CCC3 | -2.58 |
| O=c1c2c(nc3nc(NCc4ccccc4Cl)[nH]n13)CCC2 | 21.9 |
| O=c1c2c(nc3nc(NCc4cccc(Cl)c4)[nH]n13)CCC2 | 19.9 |
| COc1ccc(NC(=O)C2CCN(c3cc(-c4ccccc4)nc4ncnn34)CC2)cc1OC | -9.41 |
| CCOc1ncccc1C(=O)Nc1cccc(-c2nc3cccnc3s2)c1 | 2.6 |
| CCn1c(=O)n(CC)c2cc(S(=O)(=O)Nc3c(C)cccc3C)ccc21 | -0.18 |
| O=C1/C(=C\c2cccnc2)CCc2ccccc21 | 53.9 |
| O=C1/C(=C/c2ccncc2)CCc2ccccc21 | 20.6 |
| COc1ccc(CNC(=O)C2CCN(C(=O)c3csc(Nc4ccc(C)cc4)n3)CC2)cc1 | 9.09 |

| Structure (SMILES) | inhibition [%] |
| --- | --- |
| CC(CN1CCCCC1)OC(=O)/C=C/c1ccccc1 (stereo not given) | 4.22 |
| CCCc1nc2c(=O)[nH]c3ccccc3c2o1 | -2.82 |
| CCCCc1nc2c(=O)[nH]c3ccccc3c2o1 | -3.26 |
| CC(C)N1CCc2c(sc(NC(=O)CCc3ccccc3)c2C(N)=O)C1 | 2.58 |
| Cc1cccc(CNc2ncnc3ccc(-c4ccc5c(c4)OCO5)cc23)c1 | 4.98 |
| c1cncc(CNc2ncnc3ccc(-c4ccc5c(c4)OCCO5)cc23)c1 | 6.78 |
| O=C(CN1C(=O)NC(c2ccccc2)(c2ccccc2)C1=O)N1CCCCC1 | 3.83 |
| O=C1[C@H]2[C@@H](c3ccc(F)cc3)N3C(=O)N(c4ccccc4)C(=O)[C@@]3(Cc3ccccc3)[C@H]2C(=O)N1C1CCCCC1 | -4.71 |
| CC1(C)CC1C(=O)Nc1ccc([N+](=O)[O-])cc1Br (stereo not given) | -1.2 |
| Cc1cccc(C2(c3cccc(C)c3)CC2C(=O)Nc2ccc([N+](=O)[O-])cc2O)c1 (stereo not given) | 8.65 |
| CCC(=O)NC(=S)Nc1ccc(OC)cc1OC | 2.55 |
| Cc1nc(SCC(=O)NCC2CCCO2)c2c3c(sc2n1)CCC3 (stereo not given) | -2.08 |
| Cc1nc(SCC(=O)NCC2CCCO2)c2c(C)c(C)sc2n1 (stereo not given) | -15.3 |
| O=C(CSc1nc2scc(-c3ccccc3)c2c(=O)[nH]1)NCCc1ccccc1 | -20.7 |
| O=c1[nH]c(=O)n(C2CCCO2)cc1Br (stereo not given) | 1.51 |
| O=c1[nH]c(=O)n([C@H]2C[C@H](O)[C@@H](CO)O2)cc1F | 34.4 |
| COc1ccc(O)c(CN2CCCC(N3CCN(c4ccccc4OC)CC3)C2)c1 (stereo not given) | 4.68 |
| O=C(CCNC(=O)c1ccccc1Cl)Nc1nccs1 | -4 |
| COc1ccc(N(CC(=O)NCCc2ccccc2)C(=O)c2csnn2)cc1OC | -2.24 |
| COc1ccc(C2CC2C(C)=O)cc1 (stereo not given) | -4.29 |
| COc1ccc(C2CC2/C(C)=N/OC(=O)C2CC2)cc1 (stereo not given) | 68.7 |
| CC(C)(C)OC(=O)N1CCC(CC2CC(c3ccncc3)=NO2)(C(=O)O)CC1 (stereo not given) | -6.97 |
| O=c1c2ccccc2nnn1CSc1ccc2ccccc2n1 | -1.57 |

— PubChem BioAssay AID449762 (Southern Research Specialized Biocontainment Screening …, 2010)
